For this assay, the system named is VDR:RXRa (NR concentration 270 nM, RXRa partner concentration 90 nM). Nature of the assay: PBM binding z-score (relative to random genomic background probes); higher = stronger binding; sequences stand for … in GC…GCGATTGACAGCGTAGAATGAAGG
Here is the method:
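Protein-binding microarray (Agilent 4x180K custom design, double-stranded 60-nt probes: 5' GC cap, 34-nt variable region, 24-nt constant primer region; full probe sequence given). Purified or IVT nuclear receptor:RXRα heterodimers (3:1 NR:RXRα, mostly 270:90 nM) or homodimers were incubated for 1 h in PBS with 2% milk and no ligand, then detected with Alexa488 antibodies. Fluorescence from o1-orientation probes (~5 replicates averaged) was converted to z-scores against 500 random hg19 background probes. Variable regions are seed direct-repeat (DR0–DR5) sites, all their single-nucleotide variants and half-site ablations.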
CGTCCAAGGTCAATGCTAGGTCAGTTAAAGCATT gave a PBM binding z-score of 5.01.
Take TCATGTAGATCAAAGGTTAAGAAAGCCGAAGCCT: the PBM binding z-score is 1.66.
Consider ATCTCTAGGTAAAAGGTCAGTGAATCCCGAGGAT, for which the PBM binding z-score worked out at 2.51.
Under AGTCAAACTTCACTAGGTAACGTAAGATTCAGCT stands -0.0334; under ATCGAAAGGTCGACGGTGAGTATACCCACCCGAA, 2.62.
In the case of CGTCCAAGGTCAATGCTAGGTCATTGAAAGCATT it was 5.84.
TCATATAGGTAAATGCCAGGTGAAAGTCCGATCT displayed a PBM binding z-score of 1.12.
In the case of GTACCAACGTGAATAGGTCGTTGATGAGTAGGCG it was -0.204.
Under ATATGTAAGTTACATCCGGGTCATTCAGGCTATG stands 3.56; under AGAATGAGGTTCAGATCAGGGAAACAGAATACAT, 0.949.
In turn, ATCGTAAGGTCGACGAGGTGAGTATACACCGTTT gave a PBM binding z-score of 4.52.
With ACTAGATGGTCAGCTGAGGTCACACACAATTCGG, the PBM binding z-score amounted to 4.7.
In the case of GCTATTAGTTGAAAAGGCAACCGAATGATTCTCG it was -0.31; in that of CGAACTAGCTCATTGACAGGACAGTGAATAGTAA, -0.486; in that of CCTAATAGTTGACCATAAGGGCAACCGAAGCTCG, 0.926.
Under CATACTAGGTCAAGAGGTCAAAGTCCGCTTCCCG stands 6.01; under TCTCGGAGAACACGAAAGGTCAGAGCTCGACATC, 2.22.
In the case of CCTACTGGGCCACGAAAGTTCATTGATTCAGTGA it was 3.51; in that of CAAACTAGGTCACGAAAGGTAAAAGTCGAATGAC, 3.25; in that of ATCGAAAGGTCGACGAAGTGAGTATACACCGTTT, 2.27.
Regarding AGAATGAGGTTACCAAAGAGCAGGGAAACGCTTG, the PBM binding z-score was 1.05.
Under CCTACTCGGCCATCAGGTCATTGATATCAACGTT stands 2.37.
In the case of ACTATTAGTTGGCTTAGGGCAACCGATACGACGC it was 0.158; in that of CCTAGTTGGTGAGGAGGTCACACACCGGATATGA, 3.46.
In the case of TGTGCTAGGTCAGTTGGTCAGCTAACGAGCTGCC it was -0.0889; in that of TCATATAGGTAAAACAGGTGAAAGTCGGCATCTA, 1.17; in that of CGTCCAAGGTCAAGGCTAGGTCAGTGAAAGCATT, 5.06.
The sequence TCTCGCAGGACACGAAGGTCAGAGCTTTCCAGAG displayed a PBM binding z-score of 1.57.
With CGTCCAAGGTGAATGCTAGGTCAGTGAAAGCATT, the PBM binding z-score was 0.559.
Under TCACATAGGTAATACAGGTGAAAGTCGGCATCTA stands 1.09; under CAGCCTAGGTCAGGGCAAGTATAGGAGGAACGTT, 0.782; under TCTGCTAGGTCAGTTGGTCAACTAACGAGCTGCC, 0.33.
In the case of CCTACTGGGCCAAGGTCATTTATCAGTCAAAGCA it was 3.13; in that of CCTAGCAGTCCAGGGTCACTCAAGCATTTCGCTT, 2.69; in that of GCTTACGGGTCAAAGGTTATCGCATGAATAGAAT, 5.72.
For the sequence CGCACTAGGTCAGAACAGGACAGTGAAGGATGAT, the PBM binding z-score worked out at 0.776.
The sequence CAAACTAGGTCAAGGTCAACGTCGGTTTGTGCCA came in with a PBM binding z-score of 5.02.
In the case of CCTTACGGGTCACTGGCAGGTTATAGCATTTGGA, the PBM binding z-score amounted to 3.81.
Under AGTCAAAGTTCAGGACGAGGTAACATAAAGCACG stands 3.13; under AGTCAAAGTACAGGACGAGGTAACGTAAAGCACG, -0.143.

(Values after the supplement of paper PMC6555819.)
